# FMDV antiviral: blocks foot and mouth disease virus; FMDV antiviral cell-based qHTS; 410,000 compounds, 1.2% hits; Potency, µM (top dose mostly 57.9 µM), inactives show at the top dose activity change, negative = inhibition, most hits filed as inhibitors; calls by dose curve; tested in HEK293T cells; note: read-out not given here; potency is the fitted concentration of half-maximal effect; nearly all actives have a fitted effect of over 45% in size
# Vaccinia mCherry: inhibitors of vaccinia virus infection (mCherry reporter signal); AID 720579; 310,000 compounds, 0.63% hits; Vaccinia virus mCherry reporter infection, fluorescence; Potency, µM (titrated, usually from 36.5 µM), for the others: at the top dose activity change, negative = inhibition, most hits filed as inhibitors; calls by dose curve; tested in A549 cells; note: potency is the fitted concentration of half-maximal effect; nearly all actives have a fitted effect of over 35% in size
# HCMV inh: human cytomegalovirus inhibition | HFF cells, HCMV-luciferase reporter, 72 h; stronger effect = lower value | activity change, negative = inhibition, % at 57.5 µM | 410,000 compounds, 4.5% hits; in the data active = activity change below about -60%; inconclusive = no clear call, values can overlap the other calls; inactive = above about -39%
#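 Compounds were evaluated in HFFs infected with an HCMV luciferase reporter virus (MOI 1 PFU/cell). Luciferase in lysates collected 72 h post infection served as the replication measure.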
# HCV inhibitor: blocks hepatitis C virus; Huh7.5.1 HCVcc-Cre infection, luciferase reporter, 44 h; Potency, µM (titrated, usually from 41.8 µM), for the others: top-dose activity change, negative = inhibition, actives largely listed as inhibitors; 340,000 compounds, 3.4% hits; AID 651820; active = well fitted inhibition curve with a large enough effect; inconclusive = small, poorly fitted or top-dose-only effect, or another doubt; inactive = no such curve, though single readings can be large or run the other way; note: potency is the fitted concentration of half-maximal effect
#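 Seed cells (1,000/well) for 4 h; treat with compound and infect with HCVcc-Cre, moi about 0.5. Incubate 44 h, then detect luciferase activity.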
# VACV Venus inh: inhibitors of vaccinia virus (Venus reporter). Vaccinia virus Venus reporter expression, fluorescence. Potency, µM (highest dose often 36.5 µM), inactives show at the highest dose activity change, negative = inhibition, usual class: inhibitors. 330,000 compounds, 0.46% hits. AID 720580; calls by dose curve; tested in A549 cells; note: potency is the fitted concentration of half-maximal effect; nearly all actives have a fitted effect of over 30% in size
# * marks the source's active call; other numbers are inactive results; i = inactive; ? = inconclusive; / = not tested or not shown; [ ] = another dose, or the depositor's remark. A selection: hits, their analogues and other compounds. The true share with any hit is near 7.3%. % is set by controls: 0 for no effect and ±100 for the full control effect.
SMILES,FMDV antiviral,Vaccinia mCherry,HCMV inh,HCV inhibitor,VACV Venus inh
CCN1CCN(c2ncc3c(n2)CC(c2ccc(OC)c(OC)c2)CC3=O)CC1 (stereo unspecified),20µM*,/,?,?,/
COC(=O)c1cccc(NC(=O)CSc2nc3cccnc3n2C)c1,15.8µM*,-22.9%,?,14.1µM*,?
CCOc1ccc2[nH]cc(C(=O)NCc3ccc(F)cc3)c(=O)c2c1,0.0%,/,-71.0*,?,/
COCC(=O)Nc1cc(C(=O)N2CCc3c(Cl)cccc3C2)c2c(c1)nc(-c1ccncc1)n2C,-2.9%,i,/,/,0.0%
CN1CCN(c2ncc3nc(-c4ccc(Cl)cc4)c(=O)n(CCC#N)c3n2)CC1,-7.6%,/,/,/,/
Cc1cc(/C=C/c2ccc3cc(N(C)C)ccc3[n+]2C)c(C)n1-c1ccccc1,14.1µM*,109.5%,/,/,i
COc1cccc2c1NC1(C)c3cc4c(cc3-n3nncc3CN1C2=O)OCO4 (stereo unspecified),/,/,-10.7,/,/
FC(F)(F)c1ccc(CN2C[C@@H]3C(c4ccc(Cl)nc4)C4(c5ccccc5)CC3(C4)[C@H]2c2ccccc2)cc1 (stereo partly specified),-10.4%,?,-65.1*,-6.1%,?
Cc1ccc(NC(=S)NNC(=O)c2c(Cl)c(C)nn2C)cc1,0.0%,i,-72.6*,0.6%,-10.6%
COc1ccc(CCNC(=O)c2cccc(S(=O)(=O)N3CCc4ccccc4C3)c2)cc1,?,/,-3.3,14.1µM*,/
CCOC(=O)N1CCN(C(=O)c2ccc(NS(=O)(=O)c3ccc(C)cc3)cc2)CC1,-26.1%,-1.0%,-75.6*,/,-20.2%
CCOc1ccc(NC(=O)C(C)Sc2nnc3cc(C)c4ccccc4n23)cc1 (stereo unspecified),-5.1%,-17.6%,?,/,-16.1%
COc1ccc(OCC(=O)Nc2ccc(S(=O)(=O)N(C)c3ccccc3)cc2)cc1,-8.4%,-23.6%,-15.5,-0.8%,-4.7%
CCn1c2ccccc2c2cc(NC(=O)CC(C)=O)ccc21,-6.0%,-15.1%,-3.6,12.6µM*,-23.4%
Cc1noc(C)c1NC(=O)N(C)C[C@H]1OCc2cn(nn2)CCCC(=O)N([C@H](C)CO)C[C@@H]1C,/,/,-7.3,/,/
Cc1cc2c(=Cc3ccc(N(C)C)cc3)c3ccccc3n2[n+]1C,0.0%,20.9%,-97.0*,1.26µM*,254.4%
O=S(=O)(Nc1cccc2ccccc12)c1ccccc1,37.4%,?,34.8,-3.3%,-7.2%
O=C(NCc1ccccc1Cl)C1CCCN(C(=O)c2cnn(-c3ccc(F)cc3)c2-n2cccc2)C1 (stereo unspecified),?,-8.7%,-12.1,/,-9.1%
COCCn1c(SCC(=O)NC2CCCC2)nc2ccccc2c1=O,-13.1%,-9.0%,-99.7*,13.4%,-10.1%
COC(=O)C1=C(C(=O)OC)[C@@H]2N(C)c3ccc(OC)cc3[C@@]23C[C@@H](C(=O)OC)N(C(=O)c2ccc(Br)cc2)C3=N1,?,?,3.6,-9.2%,11.2µM*
Cc1ccc(-c2noc(-c3ccc(NCc4ccco4)c([N+](=O)[O-])c3)n2)cc1,0.0%,-10.7%,76.5,/,-6.8%
COc1ccc(C2CC(=O)c3cnn(-c4nc(C)cc(C)n4)c3C2)cc1OC (stereo unspecified),-20.2%,-10.8%,0.5,21.5%,-2.1%
CCN(CC)CC(C)CNC(=O)c1cc(-c2ccc(Br)s2)nc2ccccc12 (stereo unspecified),-23.0%,?,?,/,?
O=C(NCc1ccco1)c1ccc(COc2cccc3ccccc23)cc1,-12.3%,-21.3%,?,?,-22.1%
CN(C)c1ccc(N=Cc2ccnc3ccccc23)cc1,/,-14.4%,/,/,15.2%
SMILES,FMDV antiviral,Vaccinia mCherry,HCMV inh,HCV inhibitor,VACV Venus inh
COc1cc2sc(C)nc2c2ccccc12,-13.9%,/,24.6,10µM*,/
O=C(O)c1cccc(N/N=C/c2sc(N3CCOCC3)nc2-c2ccccc2)c1,49.0%,-8.9%,-25.2,4.9%,-3.9%
CCCOc1ccc(OC(=O)c2cn(-c3ccc(OC)cc3)c(=O)c3ccccc23)cc1,?,5.6%,-22.9,/,-3.9%
CC[C@H](C)[C@H](NC(=O)[C@H](CCCN=C(N)N)NC(=O)[C@H](CCCN=C(N)N)NC(=O)[C@H](CC(C)C)NC(=O)[C@H](Cc1ccccc1)NC(=O)CNC(=O)CN)C(=O)N[C@@H](CCCN=C(N)N)C(=O)N1CCC[C@H]1C(=O)N[C@@H](CCCCN)C(=O)N[C@@H](CC(C)C)C(=O)N[C@@H](CCCCN)C(=O)O,0.4%[6.7 µM],-22.6%[3.33 µM],/,/,-11.5%[3.33 µM]
Cc1cc(-c2ccc(C)c(S(=O)(=O)Nc3cccc(C)n3)c2)on1,63.9%,-25.3%,?,/,-25.3%
COc1ccc(NC(=O)COc2ccccc2C#N)c(S(=O)(=O)N2CCCCC2)c1,-22.3%,/,-27.0,10µM*,?
